According to PMC12864922, “TDP-43 directly inhibits mRNA accumulation in neurites through modulation of mRNA stability”:
In all, about 9,900 sequences were measured (“r (bound/input frequency ratio)”: median about 0.7, highest 2% from about 6.5 on). What follows is part of a selection rich in the highest values, with near analogues and random picks from the rest.

B1: ENSMUSG00000058297.560|Spock2|93:97;225:231 (ssRNA)
RNA: GGGAGUUCUACAGUCCGACGAUCGCUUCGAUAUCCGCAUGCUAACCUGGGGGUGCAAAAGGAGAUUCAAGACAUCCGUACCAAGUCAGGCAGAGCUACCCGCUUCUCAGCCCGUGUCCCACUUAAAACCGUCCGAACACAAAUCACUGAGCUUAGAGUUAAACAUUGUGGUCAAGUGCUUGGGUUCCGUCUGUAGAUUUAAGUGCUGACGUUGUAUCUCUCAGUAAUUUUAGAUGUCUUUUAAAAAAUCUGAACAAGUGUUAGACCCCACACACCGUUGGUGGGCACUCAAGCAUCCCGUGGGCUCUUGCGGUCGCACUAGUGUGGAAUUCUCGGGUGUCAAGG
B2: ENSMUSG00000042529.275|Kcnj12 (ssRNA)
RNA: GGGAGUUCUACAGUCCGACGAUCGCUUCGAUAUCCGCAUGCUAUUACCUGCCACUCACCUCUCUAUCUAGUUGUCGAGUCUAGGGAAGGGCAGAGGGUGGGUCCUGGCCACUGGGUGCCACUGUGGGAGCCGGGGCACCUGUCAUUCUUUCUGAGUAGGUGGGCCUGUAUCCAGAGCAGGGUCUAGGGGCUCCUGCUCCCGGCUCAUCUCAGUGGCCUGAAGCAUUCAAAACUCUAGCCAGCCCCAUCCUCCUCCCUGCCAGAAUGGUCCAGUCCCUGGGCCCUGCUGGAGAGCAGCUCAAACCUCUUGCGGUCGCACUAGUGUGGAAUUCUCGGGUGUCAAGG
B3: ENSMUSG00000042529.296|Kcnj12 (ssRNA)
RNA: GGGAGUUCUACAGUCCGACGAUCGCUUCGAUAUCCGCAUGCUAUCCAGAGCAGGGUCUAGGGGCUCCUGCUCCCGGCUCAUCUCAGUGGCCUGAAGCAUUCAAAACUCUAGCCAGCCCCAUCCUCCUCCCUGCCAGAAUGGUCCAGUCCCUGGGCCCUGCUGGAGAGCAGCUCAAACUGCCUUUCAUCUCUGCCAAAGGCAGGCAGAUGCUGUAUUUUCAAAUUCUCCUGCCCUCUUUUCCCCUUUUUCCCUGUAUUUAUUUAUUGCUUGUGCUAAAGACCAAACUAGCCGCCCCCUUUAGUGCUCUUGCGGUCGCACUAGUGUGGAAUUCUCGGGUGUCAAGG
B4: ENSMUSG00000090935.16|Synj2bp (ssRNA)
RNA: GGGAGUUCUACAGUCCGACGAUCGCUUCGAUAUCCGCAUGCUAAUAUGAACGGACGGGUGGAUUAUUUAGUCACGGAGGAAGAGAUCAACCUGACGAGAGGACCUUCGGGUAAAUGGCCAAGAUCUGAAGAACCUGCUGCACCAAGAUGCUGUAGACCUCUUCCGUAAUGCGGGAUGUGCUGUGUCCCUGAGAGUACAGCACAGGUUACCAGUGCAGAAUGGACCUAUAGUACAUCGAGGUGAAGGAGAGCCAAGUGGAGUUCCUGUAGCUAUGGUGCUGCUACCAGUGUUUGCCCUCACCAUCUCUUGCGGUCGCACUAGUGUGGAAUUCUCGGGUGUCAAGG

The binders below were run against TDP-43 (Homo sapiens, UniProt Q13148 1-414) (assay: RNA Bind-n-Seq with designed 260-mer pool; 25 mM Tris-HCl, 150 mM KCl, 3 mM MgCl2, BSA (printed 500 mg/mL), 20 units/mL SUPERase IN; pH not stated; 500 nM RNA pool, 1 h, 4 C; TDP-43 5, 50, 500 nM; high values mean tight binding). Settings: protein: recombinant; tags: SBP (GST cleaved off with PreScission; pGEX-GST-SBP).
Chain of TDP-43 (Q13148 whole entry): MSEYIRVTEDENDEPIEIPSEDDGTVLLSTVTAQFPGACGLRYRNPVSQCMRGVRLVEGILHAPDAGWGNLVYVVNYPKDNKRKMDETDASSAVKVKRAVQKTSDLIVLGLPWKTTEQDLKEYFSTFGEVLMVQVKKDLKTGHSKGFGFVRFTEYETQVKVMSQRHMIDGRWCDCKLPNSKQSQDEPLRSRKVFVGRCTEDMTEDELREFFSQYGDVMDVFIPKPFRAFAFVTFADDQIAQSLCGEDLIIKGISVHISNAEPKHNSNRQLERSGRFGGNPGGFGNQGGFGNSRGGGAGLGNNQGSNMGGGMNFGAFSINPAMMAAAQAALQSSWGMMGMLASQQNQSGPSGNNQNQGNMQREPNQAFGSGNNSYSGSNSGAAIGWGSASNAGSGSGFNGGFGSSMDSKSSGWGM
How it was run: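 Duplicate measurements used two independent batches of recombinant SBP-tagged TDP-43, which was captured on streptavidin beads at 5, 50 or 500 nM. The beads were incubated with 500 nM of an in vitro-transcribed 260-nt 3′ UTR oligo pool for 1 h at 4 °C in 25 mM Tris-HCl, 150 mM KCl, 3 mM MgCl2, BSA and SUPERase IN. After washing, biotin elution, reverse transcription, PCR amplification and sequencing, binding was expressed as R: each oligo's normalized read abundance in the bound sample over its abundance in input.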

Which binding signal does the source give for B1 here?
The binding signal was 0.189 R (bound/input frequency ratio).

With B2 as the binder, how does the binding signal read?
Its binding signal is 0.367 R (bound/input frequency ratio).

B3 was tested. Which binding signal did it give?
Its binding signal is 1.65 R (bound/input frequency ratio).

B4 was tested. Which binding signal did it give?
Its binding signal is 0.983 R (bound/input frequency ratio).
